Screening data (PubChem BioAssay)
IL-1B inflam inh: qHTS for Inhibitors of Inflammasome Signaling: IL-1-beta AlphaLISA Primary Screen; THP-1 LPS/ATP IL-1B secretion, AlphaLISA, 16 h; stronger effect = lower value; hit rate 4.7% among 360,000; activity change, % at 57.5 µM; in the data active = activity change below about -50%; inconclusive = mostly about -30% to -49%; note: % is set by controls: 0 for no effect and ±100 for the full control effect
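THP-1 cells pretreated 1 hr with compounds (up to 57.5 uM final), then stimulated with LPS (250 ng/mL final) plus ATP (1.25 mM final); secreted IL-1B measured by AlphaLISA after 16 hr, decreased signal indicating inhibition.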
D3 antag: qHTS of D3 Dopamine Receptor Antagonist: qHTS. D(3) dopamine receptor (Homo sapiens), P35462. D3R cells, DiscoveRx beta-arrestin luminescence, antagonist mode; stronger effect = lower value. max response, negative = inhibition, %. hit rate 2.5% among 360,000; in the data active = max response below about -50%; inconclusive = no clear call, values can overlap the other calls; note: % is set by controls: 0 for no effect and ±100 for the full control effect
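Cells expressing the human receptor were seeded at 1500 cells/well, incubated overnight at 37 degrees C in 5% CO2, then exposed to library compounds with dopamine controls for 90 minutes at 37 degrees C before luminescent detection.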
DT40 TDP1 CPT: qHTS for Inhibitors of human tyrosyl-DNA phosphodiesterase 1 (TDP1): qHTS in cells in presence of CPT; chicken DT40 Tdp1-/-;hTDP1 cells + 20 nM CPT, ATP luminescence, 48 h; Potency, µM (series often up to 46.2 µM), for the others: at the top dose activity change, negative = growth inhibition, actives largely listed as inhibitors; hit rate 12% among 420,000; AID 686979, 2013; note: potency is the fitted concentration of half-maximal effect; % is set by controls: 0 for no effect and ±100 for the full control effect; nearly all actives have a fitted effect of over 55% in size
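Chicken DT40 Tdp1-/- cells complemented with human TDP1, 400 cells/well, exposed to compounds plus 20 nM camptothecin for at least 48 h at 37 C; viability read as ATP content by CellTiter-Glo luminescence.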
DT40 TDP1 no CPT: qHTS for Inhibitors of human tyrosyl-DNA phosphodiesterase 1 (TDP1): qHTS in cells in absence of CPT; DT40 Tdp1-/- hTDP1 cells, no CPT, ATP luminescence, 48 h; Potency, µM (highest dose often 46.2 µM), for inactives: at the highest dose activity change, negative = growth inhibition, most hits filed as inhibitors; hit rate 15% among 420,000; note: potency is the fitted concentration of half-maximal effect; % is set by controls: 0 for no effect and ±100 for the full control effect; nearly all actives have a fitted effect of over 55% in size
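Luminescent ATP content (CellTiter-Glo) served as the growth readout. Knockout chicken DT40 cells expressing human TDP1 were exposed to compounds without camptothecin for a minimum 48 hr at 37 °C.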
ClpP mod: qHTS Assay for Activators of ClpP; ATP-dependent Clp protease proteolytic subunit (Bacillus subtilis (strain 168)), P80244; purified B. subtilis ClpP, FRET peptide cleavage, 20 min; Potency, µM (top dose mostly 57.5 µM), for inactives: at the top dose activity change, negative = active; hit rate 1.9% among 340,000; active = well fitted falling curve with a large enough effect; inconclusive = small, poorly fitted or top-dose-only effect; inactive = no such curve, though single readings can be large or run the other way; note: potency is the fitted concentration of half-maximal effect; the source files actives as falling curves though it sought activators and does not explain the sign; nearly all actives have a fitted effect of over 65% in size
Target sequence (P80244 whole entry, looked up): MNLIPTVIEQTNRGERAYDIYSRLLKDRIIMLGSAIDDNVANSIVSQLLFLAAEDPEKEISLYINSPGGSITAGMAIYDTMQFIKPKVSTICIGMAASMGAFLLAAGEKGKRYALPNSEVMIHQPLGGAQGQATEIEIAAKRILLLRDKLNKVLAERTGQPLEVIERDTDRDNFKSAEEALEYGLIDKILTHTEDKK
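Buffer: 100 mM Tris/HCl pH8, 100 mM KCl, 0.05% low protease BSA, 2.5% glycerol, 0.01% Tween-20. ClpP 10 microg/mL final; 20 min RT; delta FRET normalized to ADEP and DMSO controls.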
DRD3 agonist: qHTS of D3 Dopamine Receptor Agonist: qHTS; D(3) dopamine receptor (Homo sapiens), P35462; D3R DiscoveRx beta-arrestin cells, luminescence, 90 min; max activation, %; hit rate 0.58% among 410,000; AID 652048, 2013; in the data active = max activation above about 30%; note: 0% is about no effect
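Agonist-mode cell screen: cells plated at 1500/well and incubated overnight at 37 °C, then exposed to library compounds for 90 min at 37 °C. Detection reagent was added for 30–60 min at room temperature, and luminescence was read.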
* marks the source's active call; other numbers are inactive results; ? = inconclusive; nt = no result given; [ ] = dose if it differs, or a comment. Only some compounds are listed: those with a hit (about 21% of all), similar ones and a draw of the others. Unless noted, calls come from the whole dose curve; as a rule, active = well fitted inhibition curve with a large enough effect; inconclusive = small, poorly fitted or top-dose-only effect; inactive = flat fitted curve, though single readings scatter.

SMILES	IL-1B inflam inh	D3 antag	DT40 TDP1 CPT	DT40 TDP1 no CPT	ClpP mod	DRD3 agonist
CC1(Oc2ccccc2)CCN(Cc2csc3ccccc23)C1 (stereo not drawn)	32	-83*	?	?	0%	-10
O=C(CSc1nnc(C2COc3ccccc3O2)o1)N1CCCCC1 (stereo not drawn)	-4	-5	-8%	-9%	-1%	-1
COc1ccccc1/C=C/C(=O)Oc1cccc2cccnc12	0	-17	?	16µM*	-22%	0
CN1CCN(c2ccc(-c3nc(-c4ccccc4)no3)cc2[N+](=O)[O-])CC1	nt	nt	?	15µM*	-3%	-17
COc1ccccc1CCn1c(=O)c(-c2ccc(F)c(F)c2)nc2cncnc21	nt	nt	-3%	-8%	nt	nt
Cc1cccc(NC(=O)COC(=O)c2cccc3c2C(=O)c2ccccc2C3=O)c1C	-19	83	?	16µM*	1%	28
Cc1ccc(S(=O)(=O)N2CCCCC2)cc1NC(=O)COC(=O)C1CC2C=CC1C2 (stereo not drawn)	-7	0	?	?	0%	15
COc1ccc(C(=O)NCc2ccccc2)cc1S(=O)(=O)N1CCCc2ccccc21	5	-10	16µM*	?	2%	-2
COc1ccc(-c2cc(C(F)(F)F)nc(SCCC(=O)Nc3ccc(O)cc3)n2)cc1	nt	nt	nt	nt	-3%	3
Nc1ccn(C2CO[C@H](CO)O2)c(=O)n1 (stereo partly drawn)	nt	nt	?	?	nt	3
O=C(NCCC(=O)N1CCCCCCC1)c1ccc(Cl)cc1	1	6	-21%	-15%	-1%	-14
N#Cc1c2c(c(NCCOCCO)n3c1nc1ccccc13)CCCC2	-5	10	5%	-29%	nt	-4
CCn1cc(C(=O)NCc2ccco2)c(=O)c2cc(F)c(N3CCN(C(=O)c4ccco4)CC3)cc21	?	1	21µM*	?	28µM*	4
Cc1cc(C)c2c(=O)cc(C(=O)Nc3sc4c(c3C(=O)NCc3ccco3)CCCC4)oc2c1	nt	nt	-14%	-22%	-4%	-8
CCCCCc1c(-c2ccc(OC)cc2)ncn1CCc1ccccc1OC	-94*	20	13µM*	15µM*	-3%	15
CC(C)c1ccc(CNC(=O)C2(C)CCCN2C)cc1 (stereo not drawn)	-23	26	-2%	-21%	0%	1
Cc1ccc(NC(=O)/C=C/c2ccc(C)o2)c(C)c1	nt	nt	?	?	1%	18
N#Cc1nc(COc2cccc(Cl)c2)oc1NCc1ccco1	-16	3	21µM*	18µM*	-2%	-8
Cn1c(COc2ccccc2)nnc1SCC(=O)Nc1nnc(C2CC2)s1	4	10	-22%	?	nt	-2
CCOC(=O)c1sc2nc(C)nc(NCc3cccnc3)c2c1C	21	-19	6%	?	nt	-3
O=c1cc(N2CCCCC2)nc2n1CCCS2	-3	17	?	-30%	-3%	35*
Cc1ccc(NC(=O)c2c(C)oc3ccc(O)c(CN(C)Cc4ccccc4)c23)c(C)c1	nt	nt	16µM*	15µM*	-4%	-9
O=C(Nc1ccccn1)c1ccc(C(=O)Nc2ccccn2)cc1	11	9	-10%	4%	2%	-12
Cc1ccc(NC(=O)N2CCC(CN3CCCCCC3)CC2)c(Cl)c1	nt	nt	?	?	1%	0
O=C(O)CC(CC(=O)O)(C(=O)O)c1ccccc1	14	2	1%	7%	nt	14
